Measured values: PubChem BioAssay AID624304 (Sanford-Burnham Center for Chemical Genomics, 2012)
The whole screen tested about 360,000 compounds, of which about 1,800 (0.5%) were called active.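 The calls were made as follows: active = interference check ratio from 0.5 to 1.5 plus GFP to RFP signal ratio inhibition reaching or exceeding a fixed threshold (cut at about 30% in these data, passing the limit was not always enough); inactive = the rest.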 The list comes from a sample in which actives are over-represented; it also holds similar structures and randomly drawn compounds.

test: gst-4 reporter inhibition in live C. elegans – whole organism, uHTS, GFP/RFP fluorescence ratio, strain VP596, SKN-1 inhibitor project, primary screen (AID 624304); conditions: C. elegans VP596 Pgst-4::GFP/RFP ratio, acrylamide-induced, 24 h; at 21.8 µM; active compounds read high

SMILES | inhibition
CC(=O)N1CCN(c2ccc(NCc3ccc(C(C)C)cc3)cc2)CC1 | 36.1% (active)
CCCCNC(=O)c1onc(CSc2cccc(OC)c2)c1C(=O)O | -12.1% (inactive)
Cc1oc(-c2ccccc2F)nc1CS(=O)CC(=O)NCCN1CCCCC1C (stereo not drawn) | 5.11% (inactive)
CCn1cnc2scc(-c3ccc(C)c(C)c3)c2c1=O | 9.07% (inactive)
Cn1c(=NC(=O)c2ccco2)sc2cccc(F)c21 | 7.91% (inactive)
Cc1ccc(-c2nc(CS(=O)CC(=O)NC3CCCC3)c(C)o2)cc1 (stereo not drawn) | 5.39% (inactive)
O=C(NC(=S)Nc1cccc2c(O)cccc12)c1cccc(Br)c1 | 41.4% (active)
CC(Cc1cccs1)N(Cc1ccc(Cl)cc1)C(=O)c1ccncc1 (stereo not drawn) | 8.76% (inactive)
CCOc1ccc(-c2nnc(-c3ccco3)o2)cc1 | 58.1% (active)
CCc1c(SCCC(=O)O)nc2ccccc2c1C | -7.29% (inactive)
CCn1nccc1C(=O)Nc1ccc(S(=O)(=O)NC23CC4CC(CC(C4)C2)C3)cc1 | 5.56% (inactive)
Cn1c(SCC(=O)N2CCOCC2)nnc1-c1ccc2ncccc2c1 | 3.82% (inactive)
Cc1cccc(CN2CCN(Cc3cnn(-c4ccccc4F)c3)CC2CCO)n1 (stereo not drawn) | -14.6% (inactive)
O=[N+]([O-])c1ccc(N/N=C/c2ccccc2)cc1 | 41.2% (active)
CNS(=O)(=O)c1ccc2c(c1)[nH]c(=S)n2C | 45.2% (active)
CCCc1ccc(S(=O)(=O)N2CCN(C(=O)c3cc(C)on3)CC2)cc1 | 12.9% (inactive)
CSc1nnc(CNC(=O)c2ccccc2)n1-c1ccc(F)cc1 | -6.87% (inactive)
Cc1ccc(NC(=O)NC(=O)CSc2nnc(-c3ccc(OC(F)F)cc3)n2N)c(C)c1 | 1.8% (inactive)
Cc1c(C(=O)NCCN2C(=O)S/C(=C\c3cccs3)C2=O)cccc1[N+](=O)[O-] | 9.81% (inactive)
Cc1cc2c(cc1S(=O)(=O)NCc1ccc(Cl)cc1)OCC(=O)N2 | -19.4% (inactive)
O=C(CCS(=O)(=O)c1cccc2nsnc12)N1CCN(c2ccccc2F)CC1 | 47.3% (active)
COc1ccccc1-c1nnc(-c2ccc(F)cc2)o1 | 45% (active)
CC(=O)Nc1cnc(-c2ccc(O)cc2C)cn1 | -1.38% (inactive)
O=C(c1ccc(Cl)cc1)n1cnc2ccccc21 | 11.4% (inactive)
CCN(CC)S(=O)(=O)c1ccc(N(C)Cc2cccc(OC)c2OC)nc1 | 13.3% (inactive)

SMILES | inhibition
CC1CN(c2cc(=O)n(-c3cccc(Br)c3)c(=O)[nH]2)CC(C)O1 (stereo not drawn) | 5.49% (inactive)
N/C(Cc1ccc([N+](=O)[O-])cc1)=N\OC(=O)COc1ccc2ccccc2c1 | -1.15% (inactive)
CCCCN1CC(C)(C)[C@H](CC(=O)Nc2ccc(Br)cc2)C1=O | 13% (inactive)
COc1ccc(NC(=O)C2Cc3c(-c4cccc(NC(C)=O)c4)ccnc3O2)cc1OC (stereo not drawn) | 7.14% (inactive)
CCCCC1=CC2=CC(=O)C(C)(OC(=O)CC)C(=O)C2=CN1CCCOC(C)C (stereo not drawn) | 19.4% (inactive)
CCCCOC(=O)Nc1sc2nc(C)cc(C)c2c1-n1cccc1 | -12.8% (inactive)
COc1ccc(NC(=O)C(CC(C)C)NC(=O)C2CCC(C)CC2)cc1 (stereo not drawn) | -11.6% (inactive)
COc1ccccc1OCC(=O)OCn1c(SC)nnc(C)c1=O | 5.86% (inactive)
COc1cccc(CNS(=O)(=O)c2ccc3c(c2)N(C(C)=O)CCS3)c1 | 19.6% (inactive)
CCC(C)NC(=O)c1ccccc1NC(=O)c1ccccc1N(C)S(C)(=O)=O (stereo not drawn) | -2.01% (inactive)
O=C1CC2(CCN(C(=O)COc3ccc(F)cc3)CC2)Oc2ccccc21 | -3.05% (inactive)
COc1cc2[nH]c(=S)n(CCN3CCCCC3C)c(=O)c2cc1OC (stereo not drawn) | 56.1% (active)
O=C(Nc1ccc(Oc2ccccc2)cc1)c1ccco1 | 38.8% (active)
CC(=O)Nc1ccc(NC(=O)CCN2C(=O)C3CC=CCC3C2=O)cc1 (stereo not drawn) | -12.5% (inactive)
O=C(Nc1nn(Cc2ccccc2F)cc1Br)c1cccs1 | 6.46% (inactive)
CCCCn1c(=S)[nH]c2cc(S(=O)(=O)N3CCCCC3)ccc21 | 15.1% (inactive)
O=[N+]([O-])c1ccc2oc(-c3cccc(O)c3)nc2c1 | 17% (inactive)
CCO[C@@H]1OC(C(=O)NCc2nc3ccccc3[nH]2)=C[C@H](C2CCCCC2)[C@H]1CCCO | 7.19% (inactive)
COc1cccc(NC(=O)C2C(c3ccccc3)C2(Cl)Cl)c1 (stereo not drawn) | -10.4% (inactive)
CC(=O)c1ccc(N2CCN(C(=O)c3ccc(Cl)c(S(=O)(=O)NC4CC4)c3)CC2)c(F)c1 | 14.2% (inactive)
O=C(NCc1ccco1)C1(c2ccc(Cl)cc2)CCCC1 | -1.05% (inactive)
CC1CN(c2nc(Nc3ccccc3)nc(N)c2[N+](=O)[O-])CC(C)O1 (stereo not drawn) | 38% (active)
O=C1CCC([N+](=O)[O-])C(c2ccccc2Br)N1 (stereo not drawn) | 9.01% (inactive)
CCc1ccc(OCC(=O)OCC(=O)c2c(N)n(C)c(=O)n(C)c2=O)cc1 | -10% (inactive)
O=S(=O)(Cc1cc(Sc2ccccc2)nc(-c2ccccc2)n1)c1ccccc1 | 44.9% (active)

SMILES | inhibition
CCn1nccc1C(=O)Nc1ccc(Cl)c(Cl)c1 | 44.5% (active)
CCCCCCCCCCCCN1C(=O)CSC1c1cccnc1 (stereo not drawn) | -6.65% (inactive)
O=S(=O)(c1ccc(F)cc1)N1CC=C(c2ccccc2)CC1 | 0.877% (inactive)
CCCNC(=O)C1(C)CCN(C(=O)c2ccccc2OC(F)(F)F)C1 (stereo not drawn) | -0.325% (inactive)
CC(C)C(=O)Nc1c(C(=O)c2ccc(F)cc2)oc2ccccc12 | 19.7% (inactive)
Cc1c(Cl)c([N+](=O)[O-])nn1CC(=O)NCCCN1CCOCC1 | 28.4% (inactive)
O=C(CCc1ccc(S(=O)(=O)NC2CCCCC2)cc1)NCc1ccccc1 | 3.92% (inactive)
Cc1cccc(NS(=O)(=O)c2ccc(C(=O)NCC(C)(C)N3CCOCC3)cc2)c1C | -5.62% (inactive)
C=C(C)Cn1c(N2CCN(CC)CC2)nc2c1c(=O)[nH]c(=O)n2C | 16.3% (inactive)
CCOc1cc2[nH]c(=S)n(CCCN3CCCC3=O)c(=O)c2cc1OCC | -28.4% (inactive)
C[C@H]1CN(c2ccc(Br)cc2)C(=O)[C@@H]1CC(=O)Nc1ccc(Br)cc1 | -1.36% (inactive)
CNc1cc(-c2c(OC)cccc2OC)ncn1 | 4.47% (inactive)
CC1CCCC(C)N1C(=O)CSc1nnnn1C1CCCC1 (stereo not drawn) | -2.05% (inactive)
CCOc1ccc(OCC)c(NC(=O)CN(C)S(=O)(=O)c2cccc3nsnc23)c1 | 27.2% (inactive)
COc1ccc2oc(N)nc2c1 | 3.43% (inactive)
COC(=O)c1[nH]c2ccc(Br)cc2c1NC(=O)Oc1ccccc1 | 6.84% (inactive)
O=C(CCn1c(=S)[nH]c2ccccc2c1=O)NCCCN1CCCC1=O | 36.5% (active)
COc1cccc(NC(=O)C(C)Oc2ccccc2)c1 (stereo not drawn) | 51.2% (active)
COC(=O)c1ccc(COC(=O)c2c(C)nn(Cc3ccccc3Cl)c2Cl)o1 | -0.292% (inactive)
COc1ccc(C(=O)N/N=C(\C)CC(=O)Nc2ccc(Cl)cn2)cc1 | 3.73% (inactive)
CCCCN1C[C@H](c2ccc(Br)cc2)[C@@H](CC(=O)Nc2ccc(Br)cc2)C1=O | 46.8% (active)
CC/C(=N/Nc1ccccc1)c1cnnc(SC)n1 | 10.2% (inactive)
CCC(C)NC(=O)c1cc(Cl)ccc1OC (stereo not drawn) | 3.09% (inactive)
Fc1ccc(COc2ccc(-c3nnco3)cc2)cc1 | 77.7% (active)
CCCCC(CC)C(=O)Nc1ccc(Cl)cn1 (stereo not drawn) | -11.4% (inactive)

SMILES | inhibition
Cc1c(NC(=S)Nc2ccccc2)c(=O)n(-c2ccccc2)n1C | 13.7% (inactive)
Clc1ccc(C[n+]2cc(-c3ccc(Cl)cc3)n3c2CCC3)cc1 | 0.364% (inactive)
CN1OC[C@@H]2CN(C(=O)c3ccc(-c4ccccc4)cc3)[C@H](c3ccc(-c4cccc(F)c4)cc3)C[C@@H]21 | -1.35% (inactive)
CC(C=Cc1ccccc1)=NNS(=O)(=O)c1ccc([N+](=O)[O-])cc1 | 21.6% (inactive)
Cc1cc(C)c2c(-n3cccc3)c(NC(=O)OCc3ccccc3)sc2n1 | 39.1% (active)
Cc1cc(C(=O)COc2ccccc2[N+](=O)[O-])c(C)n1-c1cccc(S(=O)(=O)N2CCOCC2)c1 | 7.44% (inactive)
Cc1ccc(F)cc1NC(=O)Cc1nn(C)c(=O)c2ccccc12 | 35.7% (active)
COc1cc2c(C(=O)N3CCN(C)CC3)c(CSc3ccccc3)n(C)c2cc1Br | -4.81% (inactive)
Fc1c(F)c(C(F)(F)F)c(F)c(F)c1N1CCN(c2ccc3nnc(C(F)(F)F)n3n2)CC1 | -6.81% (inactive)
CCNc1nc(NC(C)C)nc(N2CC(=O)N(CC(=O)OCC)C2=N)n1 | 3.01% (inactive)
COc1ccc(N2CCN(C(=O)C3CCN(S(=O)(=O)c4ccc(C)cc4)CC3)CC2)cc1 | 5.77% (inactive)
O=C(CSc1nnnn1-c1ccccc1)NCc1ccco1 | -15% (inactive)
O=C(NCCc1nnc2ccc(SCC(=O)N3CCOCC3)nn12)c1ccccc1 | 9.19% (inactive)
O=S(=O)(c1ccc(Sc2nnc3ccccn23)nc1)N1CCOCC1 | 10.2% (inactive)
CC(O)c1nc2c(c(=O)n(C)c(=O)n2C)n1C (stereo not drawn) | 1.19% (inactive)
CC(=O)N(CN1C(=O)C2CC=CCC2C1=O)c1cccc(Cl)c1 (stereo not drawn) | 36.1% (active)
CC1(C(=O)NS(=O)(=O)c2ccccc2)CCN1C(=O)Cc1ccc(-c2ccccc2)cc1 (stereo not drawn) | 14.5% (inactive)
O=C(Nc1cc(F)ccc1F)c1ccc2c(=O)n3c(nc2c1)CCC3 | -4.08% (inactive)
C[C@H]1CN([C@@H](C)CO)C(=O)CCCn2cc(nn2)CO[C@@H]1CN(C)C(=O)Nc1ccccc1 | 1.2% (inactive)
Cc1ccc(C(NC(=O)C2CCN(CCOc3ccc(Cl)cc3Cl)CC2)c2ccccn2)cc1 (stereo not drawn) | -6.91% (inactive)
Cc1ccc2cc(CCNC(=O)c3c(-c4ccccc4Cl)noc3C)c(=O)[nH]c2c1 | 11.2% (inactive)
C[C@H](OC(=O)n1ccnc1)[C@@H]1O[C@@]2(C)CCC[C@@H]1O2 | 13.4% (inactive)
CC1(C)Cc2ccccc2-c2nnc(-c3cccc(O)c3)n21 | 27.7% (inactive)
